ClpP mod: qHTS Assay for Activators of ClpP; ATP-dependent Clp protease proteolytic subunit (Bacillus subtilis (strain 168)), P80244; purified B. subtilis ClpP, FRET peptide cleavage, 20 min; Potency, µM (top dose mostly 57.5 µM), without a hit: top-dose activity change, negative = active; actives 1.9% (n = 340,000); AID 651965, 2013; active = well fitted falling curve with a large enough effect; inconclusive = small, poorly fitted or top-dose-only effect; inactive = no such curve, though single readings can be large or run the other way; also: the source files actives as falling curves though it sought activators and does not explain the sign; nearly all actives have a fitted effect of over 65% in size
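Buffer: 100 mM Tris/HCl pH8, 100 mM KCl, 0.05% low protease BSA, 2.5% glycerol, 0.01% Tween-20. ClpP 10 microg/mL final; 20 min RT; delta FRET normalized to ADEP and DMSO controls.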
DT40 TDP1 CPT: DT40-hTDP1 cell growth loss with CPT. chicken DT40 Tdp1-/-;hTDP1 cells + 20 nM CPT, ATP luminescence, 48 h. Potency, µM (highest dose often 46.2 µM), without a hit: top-dose activity change, negative = growth inhibition, usual class: inhibitors. actives 12% (n = 420,000); also: % is scaled to controls: 0 for no effect and ±100 for the full control effect; nearly all actives have a fitted effect of over 55% in size
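Chicken DT40 Tdp1-/- cells complemented with human TDP1, 400 cells/well, exposed to compounds plus 20 nM camptothecin for at least 48 h at 37 C; viability read as ATP content by CellTiter-Glo luminescence.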
TDP1 block: inhibitors of human tyrosyl-DNA phosphodiesterase TDP1. recombinant TDP1, AlphaScreen DNA substrate cleavage. Potency, µM (doses to about 130 µM), for the others: top-dose activity change, negative = inhibition, usual class: inhibitors. actives 0.28% (n = 350,000). AID 485290; also: % is scaled to controls: 0 for no effect and ±100 for the full control effect; nearly all actives have a fitted effect of over 40% in size
Target sequence (Q9NUW8 whole entry, looked up): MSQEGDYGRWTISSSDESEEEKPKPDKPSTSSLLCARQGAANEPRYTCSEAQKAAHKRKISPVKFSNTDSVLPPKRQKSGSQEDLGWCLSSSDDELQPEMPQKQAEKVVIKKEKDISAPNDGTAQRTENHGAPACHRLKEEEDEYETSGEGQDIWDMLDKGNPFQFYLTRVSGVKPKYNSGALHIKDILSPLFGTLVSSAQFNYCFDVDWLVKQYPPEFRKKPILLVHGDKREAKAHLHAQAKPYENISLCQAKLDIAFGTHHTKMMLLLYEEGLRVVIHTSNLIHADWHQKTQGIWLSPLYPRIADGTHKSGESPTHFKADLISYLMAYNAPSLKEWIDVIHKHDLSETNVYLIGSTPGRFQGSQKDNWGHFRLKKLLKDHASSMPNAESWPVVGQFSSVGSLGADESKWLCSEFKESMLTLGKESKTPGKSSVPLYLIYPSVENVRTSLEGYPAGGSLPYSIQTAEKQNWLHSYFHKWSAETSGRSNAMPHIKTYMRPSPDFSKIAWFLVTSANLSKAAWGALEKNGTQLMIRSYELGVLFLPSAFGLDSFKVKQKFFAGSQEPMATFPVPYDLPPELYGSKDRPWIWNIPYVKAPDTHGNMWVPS
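AlphaScreen read-out: signal falls as enzyme removes the 3' tyrosine-FITC from a 5'-biotinylated DNA oligo (15 nM, 5 min, RT). Enzyme was E. coli-made recombinant Tdp1 at 1 nM, exposed to compound for 15 min beforehand; beads 10 ug/ml, 10 min.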
TDP1 cell noCPT: qHTS for Inhibitors of human tyrosyl-DNA phosphodiesterase 1 (TDP1): qHTS in cells in absence of CPT. DT40 Tdp1-/- hTDP1 cells, no CPT, ATP luminescence, 48 h. Potency, µM (highest dose often 46.2 µM), for inactives: at the highest dose activity change, negative = growth inhibition, hits mostly inhibitors. actives 15% (n = 420,000). AID 686978, 2013; also: % is scaled to controls: 0 for no effect and ±100 for the full control effect; nearly all actives have a fitted effect of over 55% in size
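Camptothecin absent (DMSO only). Human TDP1-complemented DT40 knockout cells, 400 cells/well, 37 °C for minimum 48 hr; ATP measured via CellTiter-Glo, 30 min dark incubation, luminescence.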
Starred values were filed as active, the others as inactive; ? = inconclusive; / = no result given; [ ] = remark or other dose. In the library only some 17% were active in any assay of this set; here they are far more common. Unless noted, calls follow the shape of the dose curve; as a rule, active = well fitted curve in the direction sought with a large enough effect; inconclusive = small, poorly fitted or top-dose-only effect, or another doubt; inactive = no such curve, though single readings can be large; an effect the other way counts as inactive or inconclusive. Potency is read from the fitted curve at half-maximal effect.

SMILES	ClpP mod	DT40 TDP1 CPT	TDP1 block	TDP1 cell noCPT
CC1=C(C(=O)N2CCCCCC2)CC(CC(=O)NCCCCc2ccccc2)C(=O)N1Cc1ccccc1 (stereo not given)	2%	18µM*	/	21µM*
Cc1csc2nc(COC(=O)c3ccccc3NC(=O)c3cccc(Br)c3)cc(=O)n12	0%	18µM*	9%	8.2µM*
COc1ccc(NC(=O)CC2C(=O)N(c3ccc(C)cc3)C(=O)N2Cc2cccnc2)cc1 (stereo not given)	3%	-27%	6%	?
OC(c1ccccc1)(c1nc(/C=C/c2ccccc2)cs1)C(F)(F)F (stereo not given)	-9%	?	/	-84%
COc1ccc(/C=C/C(=O)NCC(=O)N/N=C/c2cc(Br)ccc2OCc2ccccc2)cc1	-10%	?	5%	?
CCCCOCCOCCOCc1cc2c(cc1CCC)OCO2	/	?	-4%	?
COc1ccc(OC)c(NC(=O)c2csnn2)c1	-1%	?	6%	?
COC(=O)Oc1nsnc1N1CCOCC1	-1%	23µM*	0%	?
Cc1ccc2c(c1)C(=O)OC(C(=O)Nc1ccc(C(=O)O)cc1)C2 (stereo not given)	-3%	/	0%	/
C=C(C)COc1ccc(-c2n[nH]c(C)c2-c2ccc(OC)c(OC)c2)c(O)c1	/	3.7µM*	/	2.6µM*
CN(Cc1ccccc1)c1c([N+](=O)[O-])c(=O)n(C)c2ccccc12	2%	?	5%	15µM*
COc1cccc2c1C(=O)CC(c1ccccc1)O2 (stereo not given)	/	?	7%[56.1 µM]	?
COCCn1c(=O)c(-c2ccccc2)nc2cnc(Nc3cccc(OC)c3)nc21	/	-6%	/	3%
CC(=O)c1ccccc1C(=O)N1CCCC(C(=O)c2ccc(C(F)(F)F)cc2)C1 (stereo not given)	1%	23µM*	8%	23µM*
Cn1c(CCCNC(=O)c2ccco2)nc2ccccc21	/	18%	/	-4%
Cc1ccc(S(=O)(=O)N2CCCC2C(=O)OCc2ccco2)cc1 (stereo not given)	0%	15µM*	-2%	21µM*
COc1cccc(/C=N/NC(=O)C(=O)N2CCCCCC2)c1O	0%	?	1%	?
O=C(NN1CCOCC1)c1cc(-c2ccc(Br)s2)nc2ccccc12	?	?	-1%	?
O=C(Nc1ccccc1Cl)c1cc(C2CCCCN2C(=O)c2cccs2)on1 (stereo not given)	3%	29µM*	/	?
CS(=O)(=O)N1CCC2(CCCN(C(=O)Nc3cccc(C#N)c3)C2)CC1	/	-1%	/	0%
O=C(NCc1nc2ccccc2[nH]1)C1=C[C@H](C2CCCCC2)C[C@H](OCCCCO)O1	2%	23µM*	/	16µM*
Cc1ccc(C(=O)N/N=C/c2ccc3c(c2)OCO3)o1	-12%	-18%	3%	-1%
Cc1nc(SCC(=O)O)c(C#N)c2c1CCCC2	-8%	?	10µM*	-29%
COC(=O)[C@@]12C[C@@H](CC(=O)NCCCN3CCCC3=O)C(=O)N(Cc3ccc4c(c3)OCO4)C1=CCC(C)(C)C2	2%	?	/	?
COCCn1c(=O)c(-c2cccc(C#N)c2)nc2cnc(OCc3ccccc3)nc21	/	-11%	/	-24%
SMILES	ClpP mod	DT40 TDP1 CPT	TDP1 block	TDP1 cell noCPT
COc1ccc2oc(C(=O)OCC(=O)N(C)c3ccccc3)c(C)c2c1	/	1%	0%	-28%
O=C(CSc1nc2ccccc2o1)Nc1nc2c(s1)CCCC2	-17%	?	/	15µM*
O=C(c1ccnc(-n2cnnn2)c1)N1CCOc2ccc(C(O)CCc3ccccc3)cc2C1 (stereo not given)	/	-29%	/	-19%
CCOc1ccc(N2CC(C(=O)Nc3nnc(CC)s3)CC2=O)cc1 (stereo not given)	/	0%	/	0%
Cc1oc(C)c2c(=O)cc(-c3ccc4c(c3)OCO4)cc(OC(=O)c3ccccc3Br)c12	1%	16µM*	6%	?
CC(=O)n1cc([C@@H]2C=C(C(=O)Nc3ccccc3)O[C@H](OCc3ccc(CO)cc3)C2)c2ccccc21	-2%	23µM*	5%	13µM*
O=C(CCC(=O)N1CCSc2ccccc21)NC1CCCCC1	0%	?	/	-27%
CC(NC(=O)/C(C#N)=C/c1ccc(Cl)c([N+](=O)[O-])c1)c1ccccc1 (stereo not given)	1%	3.7µM*	-2%	3.7µM*
COc1cccc(C(=O)N(Cc2ccc(N(C)C)cc2)Cc2ccco2)c1	-1%	?	14%	?
Clc1cccc(Cl)c1CSc1nnc(CN2CCOCC2)n1-c1ccccc1	-1%	16µM*	3%	?
CCOC(=O)C1C(C#N)=C(N)OC(C)=C1c1ccncc1 (stereo not given)	32µM*	?	4%	?
CCOC(=O)[C@]12CCC=C1N(Cc1cccc3ccccc13)C(=O)[C@H](CC(=O)N1CCN(C(=O)C3CC3)CC1)C2	2%	?	/	?
O=C(NC(=S)Nc1ccc(N2CCCCC2)c(Cl)c1)c1cccs1	1%	7.3µM*	/	5.8µM*
COc1cc(Cl)c(C)cc1NC(=O)Cn1c(C)c2cnn(-c3ccccc3)c(=O)c2c1C	-3%	-23%	3%	8%
CN(C)c1ccc(/C=C2/CCc3ccccc32)cc1	0%	14µM*	/	10µM*
O=C(NCc1ccccc1)c1cc(C2CCCCN2C(=O)c2ccc(Cl)cc2)on1 (stereo not given)	-2%	?	/	?
CSCCC(=O)Nc1nc(-c2ccccn2)cs1	-2%	16µM*	10%	?
CC1CCN(CC(=O)N2CCN(c3ccccc3)CC2)CC1	/	0%	3%	0%
Cc1nc(N)c(C#N)c(-c2ccccc2)c1C	-17%	-5%	3%	?
O=C(NC1CCCCC1)C(c1ccc(C(F)(F)F)cc1)n1c(=O)c(-c2ccccc2)nc2ccccc21 (stereo not given)	4%	?	/	13µM*
CC(=O)c1sc(N/N=C/c2cccc([N+](=O)[O-])c2)nc1C	/	-18%	5%	-23%

Bioassay records: PubChem BioAssay, National Center for Advancing Translational Sciences (NCATS)
